About 530 (0.96%) of roughly 55,000 compounds were called active. Another 7% or so got no clear call; they are omitted. The list comes from a sample in which actives are over-represented; it also holds similar structures and randomly drawn compounds. Where a call stands in place of a potency, no number is given. Values without a mark were called inactive. Calls follow the shape of the dose curve; as a rule, active = well fitted cell-killing curve with a large enough effect; inconclusive = small, poorly fitted or top-dose-only effect; inactive = no such curve, though single readings can be large or run the other way.
Experiment: qHTS Screen for Compounds that Selectively Target Cancer Cells with p53 Mutations: Cytotoxicity of p53 Null Cells at the Nonpermissive Temperature; also: nearly all actives have a fitted effect of over 50% in size
Settings: H1299 p53-null (neo) cells, 39C, ATPlite viability, 24 h; series mostly up to 46.1 µM
Method in brief: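 Luminescent ATP signal reported cell survival after H1299 lines (neo, p53 null; or p53 A138V) received up to 46 uM compound and 24 hr incubation at 39C.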
Potency is read from the fitted curve at half-maximal effect.

| SMILES | Potency | activity, negative = cell killing |
| --- | --- | --- |
| Cc1cccc2nc(-c3ccc(Cl)s3)c(Nc3ccc4c(c3)OCCO4)n12 | inactive |  |
| CCc1ccccc1NC(=O)Cn1c(=O)n(-c2cccc(C)c2)c(=O)c2c1c1cc(OC)ccc1n2C | inactive |  |
| Cc1c(Cl)cccc1NC(=O)c1noc2c1CCCC2 | inactive |  |
| COc1ccccc1Nc1cc(C(=O)NCCCN(C)C2CCCCC2)c2ccccc2n1 | 12.6 µM (active) |  |
| O=C(CNS(=O)(=O)c1cccs1)N1CCN(c2ccccc2Cl)CC1 | inactive |  |
| Cc1cccc(NC(=S)Nc2ccc3cn[nH]c3c2)c1 | inactive |  |
| COc1ccc(NC(=O)c2cc3cc(C)ccc3n2C)cc1 | inactive |  |
| CC1CCc2noc(NC(=O)c3ccc([N+](=O)[O-])cc3)c2C1 (centres undefined) | inactive |  |
| CCCCOC(=O)/C(C#N)=C/c1ccc(-c2cccc(C(F)(F)F)c2)o1 | inactive |  |
| CCOc1ccc(NC(=O)Cn2cc(C(=O)c3ccc(C)cc3)c(=O)c3cc4c(cc32)OCCO4)cc1 | inactive |  |
| Cc1cc(C)cc(-n2c(SCC(=O)NCC3CCCO3)nc3c([nH]c4ccccc43)c2=O)c1 (centres undefined) | inactive |  |
| Cc1cccc(-n2c(=O)c3c(c4cc(C)ccc4n3C)n(CC(=O)Nc3ccccc3Cl)c2=O)c1 | inactive |  |
| Cc1cc(C)cc(C(=O)N2CCN=C2SCc2ccc([N+](=O)[O-])cc2)c1 | inactive |  |
| Cc1ccc(C(=O)Nc2ccc3[nH]c(=O)c(=O)[nH]c3c2)cc1 | inactive |  |
| COc1ccc2c(c1)c(N1CCCC1=O)c(C(=O)Nc1ccccc1C(F)(F)F)n2C | inactive |  |
| Cc1ccc(-c2nn3c(=O)cc(CN4CCN(S(=O)(=O)c5ccc(Cl)cc5)CC4)nc3s2)cc1 | inactive |  |
| COc1ccc(-c2c3c(=O)n(C)c(=O)n(C)c3c3c(C)nc4ccccc4n23)cc1 | inactive |  |
| Clc1ccc(-n2nnnc2-c2cnc(-c3ccccn3)nc2-c2cccs2)cc1 | inactive |  |
| Cc1ccc(S(=O)(=O)N2CCN(CC(=O)N/N=C/c3cc([N+](=O)[O-])ccc3Cl)CC2)cc1 | inactive |  |
| COc1ccc(OC)c(NC(=O)CSC2=Nc3ccccc3C3=NC(CC(=O)NCCc4ccccc4)C(=O)N23)c1 (centres undefined) | inactive |  |
| Cc1ccc(Nc2nnc(-c3ccc(C)c(S(=O)(=O)N4CCCCC4)c3)c3ccccc23)cc1 | inactive |  |
| Cc1ccccc1-n1c(C)cc(/C=C2\NC(=O)NC2=O)c1C | 8.91 µM (active) |  |

| SMILES | Potency | activity, negative = cell killing |
| --- | --- | --- |
| Cc1c(NC(=O)c2cc(-c3ccc(Br)cc3)on2)c(=O)n(-c2ccccc2)n1C | inactive |  |
| O=C(N/N=C/c1cccc([N+](=O)[O-])c1)C1CC(=O)N(c2ccc(Br)cc2)C1 (centres undefined) | inactive |  |
| O=S(=O)(NN=C1CCCCCCC1)c1ccc(Br)cc1 | inactive |  |
| COc1ccc(CNC(=O)c2ccc3c(O)c(S(=O)(=O)c4ccccc4)c(=O)[nH]c3c2)cc1 | inactive |  |
| COc1ccc(NC(=O)CC2C(=O)OCC3CCCCN32)cc1Cl (centres undefined) |  | 14% [at 1.84 µM] |
| COc1cc(C(=O)N2CCN(c3ccc(Nc4ccc(C)cc4)nn3)CC2)cc(OC)c1OC | inactive |  |
| Cc1ccc(Cl)cc1N1CCN(C(=O)CN2C(=O)COc3ccc(S(=O)(=O)N4CCOCC4)cc32)CC1 | inactive |  |
| CC(C)NC(=S)N1CCN(C(c2ccccc2)c2ccccc2)CC1 |  | 2.42% [at 1.84 µM] |
| CCOc1ccc(CNC(=O)C2CCN(c3nnc(-n4cccc4CNc4ccc(C)cc4)s3)CC2)cc1OC | inactive |  |
| Cc1ccc(CN(C(=O)COc2ccc(Cl)cc2C)C2CCS(=O)(=O)C2)o1 (centres undefined) | inactive |  |
| Cc1ccc(Nc2c(-c3ccc(C)s3)nc3ccccn23)cc1 | inactive |  |
| O=C(Nc1nc2c(s1)CCCC2)c1ccccc1F | 7.94 µM (active) |  |
| Cc1ccc(CNC(=O)CCc2c(C)nc3c(c(C)nn3-c3ccccc3)c2C)cc1 | inactive |  |
| O=C(CN1C(=O)CCn2nc(-c3ccccc3)cc21)NCc1ccccc1 | inactive |  |
| Cc1ccc(CCNC(=O)c2ccc(CS(=O)(=O)Cc3cccc(C)c3)o2)cc1 | inactive |  |
| Cc1nn2c(=O)cc(COC(=O)c3cccc(NC(=O)COc4ccccc4Cl)c3)nc2s1 | 6.31 µM (active) |  |
| CCOC(=O)c1nc(Nc2ccc(C(=O)OC)cc2)c2ccccc2n1 | inactive |  |
| CCn1c2ccccc2c2nnc(N3CCN(c4cc(C)ccc4C)CC3)nc21 | inactive |  |
| C=CCn1c(SCC(N)=O)nnc1-c1cc2c(s1)CCC(CC)C2 (centres undefined) | inactive |  |
| CCc1ccc(CNC(=O)c2cc3cc4ccc(OC)cc4nc3o2)cc1 | inactive |  |
| CCCCN1CC(c2nc3ccccc3n2CCCCOc2ccc(C)cc2C)CC1=O (centres undefined) | inactive |  |
| O=C(NC1CCCCC1)c1ccc(Cn2c(SCc3ccccc3)nc3cccnc32)cc1 | inactive |  |

From PubChem BioAssay AID904 (National Center for Advancing Translational Sciences (NCATS), 2007)
